Our source for the growth inhibition values is PubChem BioAssay (NCI).

Several values for one entry are separate records, joined by “and”; a condition that tells them apart may be missing. Identical values can stand only once. About 79,000 compounds went through this panel and 15% of them were active in at least one assay; those are over-represented in the sample as a whole. Unmarked numbers belong to inactive results. Activity calls are given as the source filed them. Cut-off read from the data, not from the text of the source: active = growth inhibition above about 70%; inactive = the rest. Where a SMILES comes first, the peptide text is derived from it. The star is where a group is joined. Boc = CC(C)(C)OC(=O)*; OBn = c1ccc(CO*)cc1

Assay [1] is described as follows: NCI Yeast Anticancer Drug Screen. Data for the rad50 strain (AID 155).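 Note: 0% = growth of vehicle-only cultures of the same strain.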 The following applies: S. cerevisiae rad50 strain growth inhibition, hits give high values; at 50.0 µM unless noted. The gist of the method:
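Compounds were tested on a yeast strain with an engineered DNA damage repair alteration; the reported value is growth inhibition normalised to vehicle treatment.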

Assay [2] in a line: NCI Yeast Anticancer Drug Screen. Data for the mec2-1 strain (AID 157). The following applies: S. cerevisiae mec2-1 strain, hits give high values; at 50.0 µM unless noted. The gist of the method:
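Mutant yeast (mec2-1) grown with compound; growth inhibition relative to vehicle control reported.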

A short description of assay [3]: NCI Yeast Anticancer Drug Screen. Data for the sgs1 mgt1 strain (AID 161).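 Note: 0% = growth of cultures given vehicle only.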 Conditions: S. cerevisiae sgs1 mgt1 strain, hits give high values; at 50.0 µM unless noted. The gist of the method:
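Percent growth inhibition was derived by comparing compound-exposed mutant yeast with vehicle-exposed cultures. The strain carries alterations in DNA damage repair.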

Assay [4] is described as follows: NCI Yeast Anticancer Drug Screen. Data for the cln2 rad14 strain (AID 165).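 Note: 0% = growth equal to vehicle treated cultures.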 Conditions: S. cerevisiae cln2 rad14 strain, hits give high values; at 50.0 µM unless noted. The gist of the method:
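Readout is yeast growth inhibition versus vehicle-treated controls, using a strain with cln2 and rad14 alterations exposed to compound.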

The nature of assay [5]: NCI Yeast Anticancer Drug Screen. Data for the bub3 strain (AID 167). Conditions: S. cerevisiae bub3 mutant strain, hits give high values; at 50.0 µM unless noted. The gist of the method:
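Growth of a checkpoint-deficient yeast mutant is measured after compound exposure. Values represent inhibition relative to vehicle.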

Assay [6] is described as follows: NCI Yeast Anticancer Drug Screen. Data for the mlh1 rad18 strain (AID 175). The following applies: S. cerevisiae mlh1 rad18 strain growth inhibition, hits give high values; at 50.0 µM unless noted. The gist of the method:
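Genetically defined yeast (DNA repair-deficient) exposed to compounds; growth inhibition determined relative to vehicle.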

Turning to `CN(C)c1ccc(-c2nc(-c3cc4c(ccc5ccccc54)oc3=O)cs2)cc1`, the growth inhibition in assay [1] was 22.1%; in assay [2], 15.6%; in assay [3] it was -7.55%; in assay [4] it was 6.4%; in assay [5], -19.8%; in assay [6] it was -36%.
For `FC(F)(F)COP1(OCC(F)(F)F)=NP(OCC(F)(F)F)(OCC(F)(F)F)=NP(OCC(F)(F)F)(OCC(F)(F)F)=N1`, the growth inhibition in assay [1] is -1.2%; in assay [2] it was 14.3%; in assay [3] it was -5.15%; in assay [4], -4.55%; in assay [5], -3.45%; in assay [6] it was 6.8%.
As for `CCCCCCC1OCC(CC)([N+](=O)[O-])CO1` (stereo not given), the growth inhibition in assay [1] is -13.8%; in assay [2], -9.6%; in assay [3], 1.15%; in assay [4] it was -39.8%; in assay [5] it was -23.6%; in assay [6] it was -12.9%.
In the case of `O=C1N(C2CCCCC2)C(/C=C/c2ccccc2)C1(c1ccccc1)c1ccccc1` (stereo not given), the growth inhibition in assay [1] is 22.4%; in assay [2], 0.25%; in assay [3], 3.65%; in assay [4] it was 19.6%; in assay [5], -6.05%; in assay [6], 4.7%.
Take `CCCCCOC(=O)C#CC(=O)OCCCCC`: the growth inhibition in assay [1] was 99.8% (active); in assay [2], 99.8% (active); in assay [3] it was 99.7% (active); in assay [4] it was 99.4% (active); in assay [5], 99.8% (active); in assay [6], 99.7% (active).
With `C/C(=N\NC(=O)c1ccncc1)c1cc(Cl)ccc1Cl`, the growth inhibition in assay [1] was 2.9%; in assay [2], 5.4%; in assay [3] it was 4.65%; in assay [4], 8.15%; in assay [5] it was 0.35%; in assay [6], 8.7%.
In the case of `CC(C)CC(NC(=O)C(Cc1ccccc1)NC(=O)C(Cc1ccccc1)NC(=O)OC(C)(C)C)C(=O)OCc1ccccc1` (stereo not drawn) (Boc-Phe-Phe-Leu-OBn; configuration not given here), the growth inhibition was -3.15% in assay [1]; -10.3% in assay [2]; -5.95% in assay [3]; -7.2% in assay [4]; 0.95% in assay [5]; 5.95% in assay [6].
As for `CC(=O)OCCN(CCOC(C)=O)CCOC(C)=O`, the growth inhibition is -8.4% in assay [1]; -3.5% in assay [2]; -3.4% in assay [3]; -52.3% in assay [4]; -3.4% in assay [5]; 18.5% in assay [6].
Consider `O=C1N=C2Sc3ccc4ccccc4c3N2C1=O`, for which the growth inhibition is 21.2% in assay [1]; 2.55% in assay [2]; 24.1% in assay [3]; 20.4% in assay [4]; 5.5% in assay [5]; 11.2% in assay [6].
In the case of `CC1(C)C2(Cl)C(Cl)=C(Cl)C13C(Cl)(c1ccc([N+](=O)[O-])cc1C1(Cl)C(Cl)(Cl)C4(Cl)C(Cl)=C(Cl)C13C4(C)C)C2(Cl)Cl` (stereo not given), the growth inhibition in assay [1] was 0.55%; in assay [2], -10.1%; in assay [3], -27.9%; in assay [4] it was -7.6%; in assay [5], -2.5%; in assay [6], 13%.
In the case of `CC1(C)CC[C@]2(C(=O)O)CCC3(C)C(=CCC4[C@@]5(C)CC[C@H](OC6OCC(O)C(O)C6OC6OC(CO)C(O)C(O)C6O)C(C)(C)C5CC[C@]43C)C2C1` (stereo not given in full), the growth inhibition was 84.8% (active) in assay [1]; 85.2% (active) in assay [2]; 89.8% (active) in assay [3]; 87.7% (active) in assay [4]; 88.5% (active) in assay [5]; 87.5% (active) in assay [6].
Consider `CCOC(=O)C1=C(C)O/C(=C/c2cccc(Cl)c2)C1=O`, for which the growth inhibition in assay [1] is 42%; in assay [2], 35.2%; in assay [3], 31.1%; in assay [4], 45.9%; in assay [5], 47%; in assay [6], 56.1%.
For the compound `CC(C)c1cccc(C(C)C)c1NC(=O)C(=O)Cc1nc2ccc([N+](=O)[O-])cc2[nH]c1=O`, the growth inhibition was 26.6% in assay [1]; 19.6% in assay [2]; 34.6% in assay [3]; 25.3% in assay [4]; 24.6% in assay [5]; 40.8% in assay [6].
For the compound `CN(C)c1ccc(-c2c3ccccc3nc3ccccc23)cc1`, the growth inhibition was -19.4% and -12.1% in assay [1]; 9.35% and -6.05% in assay [2]; 14.2% and -14.2% in assay [3]; 0.05% and -26.1% in assay [4]; 9.95% and -16.1% in assay [5]; -4.7% and 5.8% in assay [6].
For the compound `CN(C)C(CCC(=O)NC(C)(C)C)CC(=O)NC(C)(C)C` (stereo not given), the growth inhibition in assay [1] is 0.2%; in assay [2], 5%; in assay [3], 11.7%; in assay [4], -2.35%; in assay [5] it was 6.95%; in assay [6] it was -8.65%.
Take `CC(C)(C)C(=O)CC(=O)C(F)(F)C(F)(F)C(F)(F)F.CC(C)(C)C(=O)CC(=O)C(F)(F)C(F)(F)C(F)(F)F.CC(C)(C)C(=O)CC(=O)C(F)(F)C(F)(F)C(F)(F)F.[La]`: the growth inhibition in assay [1] is 2.85%; in assay [2] it was -0.9%; in assay [3], -3.95%; in assay [4] it was -8.85%; in assay [5] it was -3.95%; in assay [6] it was 18.8%.
Take `CN(C)/N=C(\CBr)c1ccc([N+](=O)[O-])cc1`: the growth inhibition in assay [1] was -1.8%; in assay [2], 4.9%; in assay [3] it was 6.75%; in assay [4], 11.2%; in assay [5], -3%; in assay [6] it was 5.4%.
With `c1ccc(Cc2cncc(Cc3ccccc3)c2)cc1`, the growth inhibition in assay [1] is -22.5%; in assay [2], 1.95%; in assay [3], 6.85%; in assay [4], -58.6%; in assay [5] it was 55.5%; in assay [6], 9.1%.
Consider `COc1cccc(OC)c1NC(=O)C(=O)Nn1c(NNC(=O)c2ccncc2)nc2ccccc2c1=O`, for which the growth inhibition is 28.6% in assay [1]; 26.5% in assay [2]; 4.65% in assay [3]; -30.1% in assay [4]; 35% in assay [5]; 38.4% in assay [6].
Take `COc1cc(OC)c(/C=N/N=C(\N)NO)c(OC)c1`: the growth inhibition in assay [1] is -8.95%; in assay [2], 12.2%; in assay [3], -0.7%; in assay [4], 9.65%; in assay [5] it was -1.15%; in assay [6], -9.75%.
